Bioassay records (PubChem)
Rango dissoc inh = prevents RanGTP from dissociating the Rango-importin beta complex | Biochemical FRET Rango-importin beta, RanGTP-induced dissociation | Potency, µM (series often up to 46.1 µM), inactives show at the top dose activity change, negative = inhibition | hit rate 0.071% among 340,000; also: potency is read from the fitted curve at half-maximal effect; % of control where 0% means no effect; nearly all actives have a fitted effect of over 45% in size
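Rango/importin beta premix (0.1/0.25 uM final), PBS + 1 mM DTT + 0.02% Tween-20 + 0.1% BSA; cpd 5 min RT; FRET pre-read; + RanGTP-RCC1 (0.6 uM Ran, 2 mM GTP, 0.2 uM RCC1); 45 min RT; FRET post-read, ex 430, em 486/530 nm.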
CCT chaperon mod = cytosolic chaperonin activity modulation; purified chaperonin ATPase assay, HTRF ADP detection, 30 min; activity change, % (concentration not given with the values), hits read low; hit rate 0.3% among 360,000; AID 651819; in the data active = activity change below about -30%; also: % is scaled to controls: 0 for no effect and ±100 for the full control effect
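TRiC at 40 or 20 nM final (batch-dependent) in 30 mM Tris pH 7.4, 100 mM KCl, 5 mM MgCl2, 1 mM DTT, with compound at single 76 uM and 10 uM ATP, 30 min at 37 deg C. ADP detected by HTRF Transcreener, 665/615 ratio.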
MmCpn inh = blocks the Methanococcus maripaludis chaperonin Mm-Cpn; Potency, µM (top dose mostly 76.9 µM), inactives show at the top dose activity, negative = inhibition, most hits filed as inhibitors; hit rate 0.031% among 330,000; purified Mm-Cpn ATPase, ADP Transcreener TR-FRET; active = well fitted inhibition curve with a large enough effect; inconclusive = small, poorly fitted or top-dose-only effect; also: potency is read from the fitted curve at half-maximal effect; % is scaled to controls: 0 for no effect and ±100 for the full control effect; nearly all actives have a fitted effect of over 80% in size
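Purified archaeal Mm-CPN (25nM final) preincubated 10 min at 37degC with compound, then 10uM ATP for 30 min at 37degC; ADP measured by HTRF Transcreener TR-FRET; buffer 30 mM TRIS pH 7.4, 100mM KCl, 5mM MgCl2, 1mM DTT.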
Rango-impB inh = inhibitors of Rango-importin beta complex formation; Q14974; Rango CFP/YFP FRET sensor + importin beta, 45 min; Potency, µM (series often up to 92.2 µM), for inactives: top-dose inhibition of complex formation; hit rate 0.031% among 340,000;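 also: potency is read from the fitted curve at half-maximal effect; 0% = DMSO wells and 100% = buffer wells lacking importin beta; nearly all actives have a fitted effect of over 15% in size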
Target sequence (Q14974 whole entry, looked up): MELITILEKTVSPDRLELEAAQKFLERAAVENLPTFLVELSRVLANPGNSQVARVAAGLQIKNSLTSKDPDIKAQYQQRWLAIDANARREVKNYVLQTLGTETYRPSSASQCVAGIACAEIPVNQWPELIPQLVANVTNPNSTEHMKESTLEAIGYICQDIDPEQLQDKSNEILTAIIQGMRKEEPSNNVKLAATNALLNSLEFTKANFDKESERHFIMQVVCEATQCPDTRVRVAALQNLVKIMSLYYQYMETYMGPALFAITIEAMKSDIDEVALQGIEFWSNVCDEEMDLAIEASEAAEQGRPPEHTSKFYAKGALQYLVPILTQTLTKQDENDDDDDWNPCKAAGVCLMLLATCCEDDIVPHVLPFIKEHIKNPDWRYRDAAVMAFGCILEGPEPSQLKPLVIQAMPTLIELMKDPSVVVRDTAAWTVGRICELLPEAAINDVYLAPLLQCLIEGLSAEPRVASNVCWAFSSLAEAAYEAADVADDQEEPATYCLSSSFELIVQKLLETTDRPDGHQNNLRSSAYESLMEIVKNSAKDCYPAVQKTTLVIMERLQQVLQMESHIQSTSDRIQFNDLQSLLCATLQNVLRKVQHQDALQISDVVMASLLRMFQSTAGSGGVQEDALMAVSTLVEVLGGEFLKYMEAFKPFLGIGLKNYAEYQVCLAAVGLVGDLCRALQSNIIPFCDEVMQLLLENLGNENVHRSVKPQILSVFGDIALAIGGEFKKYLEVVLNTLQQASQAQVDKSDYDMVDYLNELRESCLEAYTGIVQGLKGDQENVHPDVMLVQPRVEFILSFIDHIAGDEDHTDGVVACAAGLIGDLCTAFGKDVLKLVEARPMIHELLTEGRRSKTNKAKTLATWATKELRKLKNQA
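FRET biosensor (snurportin 1 IBB flanked by EYFP and cerulean), 50 nM, with compound 5 min, then 0.125 microM importin beta in PBS, 1 mM DTT, 0.02% Tween-20, 0.1% BSA. CFP/YFP ratio read after 45 min at room temperature; pre-read flags interference.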
hERG WT inh = blocks the wildtype human KCNH2 potassium channel; hit rate 0.37% among 340,000; AID 720551; activity change, % at 1.84 µM; U2OS, BacMam KCNH2, thallium flux FluxOr; hits give low values; Q12809;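 active = maximum activity change below -70%; inconclusive = maximum activity change between -70% and -50%; inactive = maximum activity change above -50%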; also: % is scaled to controls: 0 for no effect and ±100 for the full control effect
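U2OS cells transduced with wild-type KCNH2 virus are loaded with FluxOr dye for 45 min, and thallium flux is measured in kinetic reads before and after stimulation buffer. Rate constants are normalized to DMSO controls.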
KCNH2 3.1 block = blocks the human KCNH2 3.1 channel isoform; U2OS KCNH2 3.1, thallium flux FluxOr; hits give low values; hit rate 0.95% among 340,000; activity change, % (tested at about 1.8 µM); AID 720553;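 active = maximum activity change below -70%; inconclusive = maximum activity change from -70% to -50%; inactive = maximum activity change above -50%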;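 also: thallium influx rate constant from kinetic fluorescence after stimulation buffer; % is scaled to controls: 0 for no effect and ±100 for the full control effect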
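FluxOr-based Tl+ influx in U2OS cells transduced with KCNH2 3.1 virus; rate constants normalized to DMSO controls.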
* = called active by the depositor; i = inactive; ? = inconclusive; / = no result given. Rows were chosen to be rich in hits. Some 1.4% of all compounds tested hit in one or more screens of this group. Unless noted, calls follow the shape of the full dose curve.

SMILES	Rango dissoc inh	CCT chaperon mod	MmCpn inh	Rango-impB inh	hERG WT inh	KCNH2 3.1 block
COc1ccc(-c2[nH]nc3nc(N4CCN(C(=O)c5ccoc5)CC4)cc(C(F)(F)F)c23)cc1	/	-40*	/	/	6	7
COc1ccccc1-c1noc2c1C(=O)N(Cc1cn(C3CCCC3)nn1)CC2	/	-38*	/	/	/	/
CC(=O)N1CC(C)Sc2ccc(S(=O)(=O)NC(C)c3ccccc3)cc21 (centres undefined)	1%	-1	2%	-2%	-2	3
O=C(Cn1c(=O)oc2cc(S(=O)(=O)N3CCCCC3)ccc21)N1CCCCC1	8%	2	1%	1%	-22	-106*
Cc1ccc(C)c(N(C)C(=O)c2ccc3c(=O)n4c(nc3c2)CCCCC4)c1	1%	-72*	1%	0%	24	-1
CN(C)c1ccc(/C=C(\NC(=O)c2ccccc2)C(=O)NCCCn2ccnc2)cc1	-12%	-2	1%	3%	11	-7
CC1CCc2sc3ncn4nc(C(=O)NCc5ccco5)nc4c3c2C1 (centres undefined)	3%	-3	-4%	-4%	6	-77*
Cc1c(NC(=O)C(C)Oc2ccc(Br)cc2)c(=O)n(-c2ccccc2)n1C (centres undefined)	-8%	-3	-2%	11%	-1	-3
COc1cc(NC(=O)COC(=O)CCOc2ccc(C)cc2)cc(OC)c1	-2%	0	0%	1%	-7	-5
N=c1c(C(=O)NC2CCCCC2)cc2c(=O)n3ccccc3nc2n1Cc1ccccc1	?	0	3%	?	-7	-14
Cc1cccc(Nc2nc(N)nc(CN3CCN(c4ccccc4F)CC3)n2)c1	-10%	-1	/	-1%	25	-80*
CCOC(=O)c1c(NC(=S)NC)sc2c1CC(C)(C)SC2	-1%	-5	-7%	-2%	i	-6
Cn1c2cc([N+](=O)[O-])sc2c2cnn(Cc3ccccc3F)c(=O)c21	/	/	0%	/	/	/
COc1ccc(C(=O)NC(=S)Nc2nc(C)c(C(=O)N(C)C)s2)cc1	0%	-2	-1%	-1%	-3	10
Cc1cccc(N2N=C(C(=O)N3Cc4ccccc4CC3C(N)=O)CCC2=O)c1 (centres undefined)	0%	-2	-1%	-1%	3	8
O=C(Nc1ccnn1C1CCN(CCCc2ccccc2)CC1)c1ccccc1Cl	13%	-4	-6%	1%	-120*	-112*
O=C(CSc1n[nH]c(-c2ccccn2)n1)Nc1cccc(Cl)c1	-11%	-1	3%	1%	2	-70*
O=C(CNC(=O)c1ccc(Br)o1)Nc1cccc(S(=O)(=O)N2CCOCC2)c1	-15%	0	-8%	-4%	15	15
Cc1cc([N+](=O)[O-])ccc1NC(=O)CN1CCN(Cc2ccccc2)CC1	-8%	-2	-2%	0%	-6	-81*
CC(=O)NCCC(=O)Nc1cc(S(=O)(=O)N2CCOCC2)ccc1Oc1ccc(F)cc1	0%	0	1%	-1%	0	-7
Cc1ccc(-n2c(SCC(=O)Nc3ccc4cn[nH]c4c3)nnc2-c2ccco2)cc1	8%	2	1%	0%	-10	-112*
CC(=O)N[C@@H](Cc1ccc(O)cc1)C(=O)N[C@H](C(=O)N[C@@H](C)C(=O)N[C@H](C#N)CC(=O)O)C(C)C	/	/	1%	/	/	/
COC(=O)[C@]12CCCCC=C1N(Cc1ccc(Cl)cc1Cl)C(=O)[C@H](CC(=O)NCc1cccc(C(F)(F)F)c1)C2	/	0	/	/	/	/
Cc1cc(Cl)ccc1OC(C)C(=O)Nc1ccc([N+](=O)[O-])cn1 (centres undefined)	-4%	0	-13%	2%	-125*	-94*
CCN(CC)S(=O)(=O)c1ccc(OC)c(NC(=O)C(C)Oc2ccc3c(C)cc(=O)oc3c2)c1 (centres undefined)	2%	-31*	-22%	?	8	0
CN(CCCNC(=O)c1cc2c(Cl)nc3ccccc3c2s1)Cc1ccccc1	11%	-4	2%	0%	-307*	/
